BioA inh: blocks M. tuberculosis BioA enzyme activity. purified M. tuberculosis BioA enzyme, plate reader. inhibition, % at 9.99 µM. hit rate 0.096% among 360,000. AID 602481; in the data active = inhibition above about 40%; inconclusive = no clear call, values can overlap the other calls
Rv3671c inh: Rv3671c (M. tuberculosis) protease inhibition | AID 2606 | hit rate 0.048% among 320,000 | inhibition, % at 5.96 µM | P9WHR9; in the data active = inhibition above about 38%;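 also: extracellular domain of Rv3671c used as enzyme; 0% = enzyme with DMSO and 100% = no enzyme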
FadD28 binding: M. tuberculosis FadD28 bisubstrate binding inhibition; inhibition, % at 12.5 µM; AID 588549; FadD28 bisubstrate probe binding, fluorescence polarization; hit rate 0.22% among 360,000; in the data active = inhibition above about 8.5%, passing the limit was not always enough; inconclusive = no clear call, values can overlap the other calls
Yp Topo-I inh: inhibitors of Yersinia pestis topoisomerase I. activity, % at 10 µM. Y. pestis Topo-I cleavage product accumulation, plate reader. hit rate 0.064% among 360,000; in the data active = activity above about 50%, passing the limit was not always enough; inconclusive = no clear call, values can overlap the other calls
RecA splice inh: blocks M. tuberculosis RecA intein splicing | P9WHJ3 | cell-free RecA intein splicing, fluorescence | inhibition, % (concentration not given with the values) | hit rate 0.75% among 290,000 | AID 2221; in the data active = inhibition above about 30%; inconclusive = no clear call, values can overlap the other calls;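 also: 0% = vehicle wells and 100% = reference inhibitor control wells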
UGM FP inh: Mtb UDP-galactopyranose mutase inhibition | hit rate 0.06% among 320,000 | inhibition, % at 10 µM | P9WIQ1 | purified UGM, fluorescence polarization probe displacement; in the data active = inhibition above about 10%, passing the limit was not always enough; inconclusive = no clear call, values can overlap the other calls
Target sequence (P9WIQ1 whole entry, looked up): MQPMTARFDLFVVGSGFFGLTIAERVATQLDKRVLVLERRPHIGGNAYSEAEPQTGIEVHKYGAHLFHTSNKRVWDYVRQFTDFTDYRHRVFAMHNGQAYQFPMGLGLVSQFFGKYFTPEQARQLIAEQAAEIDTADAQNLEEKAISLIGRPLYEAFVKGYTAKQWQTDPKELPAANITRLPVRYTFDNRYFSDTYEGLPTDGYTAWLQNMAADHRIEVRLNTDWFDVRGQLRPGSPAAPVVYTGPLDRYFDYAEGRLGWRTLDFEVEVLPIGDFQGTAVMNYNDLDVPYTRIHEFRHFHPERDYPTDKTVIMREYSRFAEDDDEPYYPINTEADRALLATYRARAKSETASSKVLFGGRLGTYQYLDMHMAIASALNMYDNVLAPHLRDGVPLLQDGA
* hit, by the source's call; ? = inconclusive; nt = not tested or not shown. Sampled rows, rich in hits. Any-hit rate of the full collection: about 0.82%.

SMILES	BioA inh	Rv3671c inh	FadD28 binding	Yp Topo-I inh	RecA splice inh	UGM FP inh
O=C(c1cc(COc2c(F)cccc2F)on1)N(Cc1ccccc1)CC1CC1	-1.2	-12.0	-6.2	63.9*	7.2	-0.5
Cc1ccc(S(=O)(=O)Oc2ccccc2/C=N/Nc2ccc(C(=O)O)cc2)cc1	-0.8	5.3	9.1*	3.2	5.6	0.6
CCC(=NCCC(c1ccccc1)c1ccccc1)c1c(O)[nH]c(=O)[nH]c1=O	-0.6	-4.7	-2.3	66.1*	-2.2	0.0
C[C@H](CO)N1C[C@H](C)[C@@H](CN(C)S(=O)(=O)c2ccccc2)Oc2ccc(NC(=O)CCC(F)(F)F)cc2CC1=O	-0.9	nt	nt	nt	nt	nt
CCC(=O)Nc1cccc(-c2nc3ccccc3c(=O)o2)c1	1.5	-2.3	-7.9	1.1	-1.4	-0.5
COc1ccc(CN(C)C[C@H]2OCCCC[C@@H](C)Oc3ccc(NC(=O)Nc4c(C)noc4C)cc3C(=O)N([C@@H](C)CO)C[C@H]2C)cc1	3.8	nt	nt	nt	nt	nt
C=CCOc1cccc(C2C(C(=O)c3cc4ccccc4o3)=C(O)C(=O)N2c2cc(C)on2)c1 (centres undefined)	0.1	-1.8	-0.5	68.8*	-1.0	0.3
O=C(O)c1cc(N2N=C(C(F)(F)F)/C(=C/C=C/c3ccco3)C2=O)ccc1Cl	nt	nt	77.2*	-42.2	nt	nt
O=C(C[C@H]1CC[C@@H](NC(=O)C2CCOCC2)[C@@H](CO)O1)NCc1ccccc1Cl	-1.7	nt	nt	nt	nt	nt
CCOc1ccc(CN(C)C(=O)CCl)cc1	nt	-2.7	-3.9	8.7	55.1*	2.4
CCS(=O)(=O)NCC[C@H]1CC[C@H](NS(=O)(=O)c2cccc(Cl)c2)[C@@H](CO)O1	2.6	nt	nt	nt	nt	nt
CN1C(=O)c2cc(NC(=O)c3cccc(F)c3)ccc2OC[C@H]2O[C@H](CC(=O)O)CC[C@@H]21	0.1	nt	nt	nt	nt	nt
O=c1[nH]c(=S)[nH]c(O)c1N=Nc1ccc(S(=O)(=O)N2CCOCC2)cc1	nt	2.9	-0.4	-4.0	-2.6	1.4
CCOC(=O)c1cc(C)n(CCc2ccccc2)c1C	0.8	2.6	-2.3	-9.5	7.8	-0.2
O=C(C1=NN(c2ccccc2)C2C(=O)N(c3ccc(Cl)cc3)C(=O)C12)c1ccccc1 (centres undefined)	-4.1	-14.8	0.4	2.2	nt	14.8*
CCC(=O)Oc1ccc(C(=O)Nc2cccc(C(=O)c3ccccc3)c2)cc1	2.1	-26.4	-2.5	16.7	35.9*	2.4
Cc1cccc(OCC(=O)N/N=C\c2cn(C)c3ccccc23)c1	0.4	-8.0	41.1*	37.7	-0.4	0.1
CCc1ccc(OCc2n[nH]c(=S)n2C(C)CCCC(C)C)cc1 (centres undefined)	nt	9.2	-5.5	63.2*	18.9	-1.8
O=C1c2c(O)cccc2C(C2OC(CO)[C@@H](O)[C@H](O)[C@H]2O)c2cc(CO)cc(O)c21 (some centres undefined)	0.7	3.7	0.4	-0.7	nt	-0.1
Cc1ccc(/C=C2/SC(=O)NC2=S)o1	-1.7	nt	15.7*	-21.7	nt	nt
COc1cccc(N=C2NC(=O)/C(=C/c3cc([N+](=O)[O-])ccc3O)S2)c1	-1.4	0.8	1.1	-5.0	-0.7	0.6
O=C(N/N=C/c1c(O)n(C2CCCCC2)c(=S)[nH]c1=O)c1ccccc1O	-0.9	9.9	3.5	1.8	36.9*	2.8
COc1cc2c3nnc(-c4ccc(F)cc4)c-3cn(Cc3ccc(C)cc3)c2cc1OC	-3.2	3.4	-0.9	-1.2	-74.3	15.4*
O=c1ccc2[n+]([O-])c3ccc(O)cc3oc-2c1	nt	nt	98.1*	396.4*	9.4	nt
Cc1ccc(S(=O)(=O)/N=C2\C=C(NS(=O)(=O)c3ccccc3)C(=O)c3ccccc32)c(C)c1	-0.9	nt	-2.1	3.6	nt	nt
SMILES	BioA inh	Rv3671c inh	FadD28 binding	Yp Topo-I inh	RecA splice inh	UGM FP inh
C/C(=N/NC(=O)c1cc2ccccc2cc1O)C1C(=O)c2ccccc2C1=O	0.5	23.3	36.5*	3.9	27.4	1.3
CCCN(C)C[C@H]1Oc2cc(C#CCOC)ccc2S(=O)(=O)N([C@H](C)CO)C[C@H]1C	-0.8	nt	nt	nt	nt	nt
O=C(O)c1cc(O)c2c(c1)[C@@H]([C@H]1c3cc(C(=O)O)cc(O)c3C(=O)c3c(O[C@@H]4O[C@H](CO)[C@@H](O)[C@H](O)[C@H]4O)cccc31)c1cccc(OC3O[C@H](CO)[C@@H](O)[C@H](O)[C@H]3O)c1C2=O (some centres undefined)	1.3	75.3*	13.7*	-29.1	12.8	-1.3
Cc1ccc(S(=O)(=O)n2c([N+](=O)[O-])cnc2C)cc1C	nt	10.3	-1.1	2.3	0.3	1.9
O=C(C1=NN(c2ccccc2)C2C(=O)N(c3cccc(Cl)c3)C(=O)C12)c1ccccc1 (centres undefined)	-2.2	-22.1	-0.7	1.6	nt	?
Cc1ccc(C)c(S(=O)(=O)Nc2cc(SCC(=O)O)c(O)c3ccccc23)c1	nt	-147.2	3.3	4.7	nt	0.6
CO[C@H]1CN(C)C(=O)c2cc(NS(=O)(=O)c3ccccc3)ccc2OC[C@H](C)N(Cc2nccs2)C[C@@H]1C	-0.3	nt	nt	nt	nt	nt
CCOC(=O)CSc1n[nH]c(NC(=O)c2cccc(C(F)(F)F)c2)n1	-3.8	1.4	-2.3	-3.4	49.7*	2.0
O=C(N/N=C/c1c(O)n(C2CCCCC2)c(=S)[nH]c1=O)c1ccccc1	-4.1	2.2	-0.2	-10.1	14.7	-4.0
C[C@@H]1CCCCO[C@H](CN(C)C(=O)CCC(F)(F)F)[C@H](C)CN([C@@H](C)CO)C(=O)c2cc(NS(=O)(=O)c3cccs3)ccc2O1	-4.4	nt	nt	nt	nt	nt
COc1cc2c3nnc(-c4ccccc4)c-3cn(Cc3ccc(F)cc3)c2cc1OC	nt	-4.0	-7.4	15.9	-124.2	5.1
CCCN1C[C@@H](C)[C@@H](OC)CN(C)C(=O)c2ccc(NC(=O)c3cnccn3)cc2OC[C@H]1C	4.0	nt	nt	nt	nt	nt
c1ccc(C2[C@H]3CN(Cc4cccnc4)[C@H](c4ccccc4)C34CC2(c2cccnc2)C4)cc1 (some centres undefined)	2.3	4.2	-5.8	30.5	37.1*	1.4
COc1cc(/C=C/c2sc3ccccc3[n+]2CCCS(=O)(=O)[O-])ccc1O	nt	-347.6	-18.9	5.8	35.9*	-2.0
CCS(=O)(=O)NCC[C@@H]1CC[C@@H](NC(=O)Cc2ccccn2)[C@@H](CO)O1	-1.1	nt	nt	nt	nt	nt
OC(CSc1nc2ccccc2s1)CC(O)c1ccccc1 (centres undefined)	4.5	nt	nt	nt	nt	nt
Cc1c(Br)c(=O)oc2c(Br)c(O)c(O)cc12	nt	24.5	13.3*	-3.1	-70.1	3.2
CO[C@H]1CN(C)C(=O)c2ccc(NC(=O)Nc3ccccc3)cc2OC[C@H](C)N(C(=O)CN(C)C)C[C@H]1C	4.4	nt	nt	nt	nt	nt
O=C(O)c1ccc(N/N=C/c2ccc(-c3cccc(Cl)c3)o2)cc1	4.1	2.4	9.9*	-14.4	-20.1	0.5
Cc1c(Cl)cccc1NS(=O)(=O)c1ccc2c(c1)C1C=CCC1C(c1ccc(C(=O)O)cc1)N2 (centres undefined)	nt	10.1	27.7*	-1.5	nt	3.4
COc1cccc2c1C(=O)c1c(O)c3c(c(O)c1C2=O)CC(O)(C(C)=O)CC3OC1CC(N(C)C)C(O)C(C)O1 (centres undefined)	nt	nt	60.2*	-37.0	nt	nt
Cn1cnc(S(=O)(=O)N[C@H]2CC[C@H](CC(=O)Nc3ccccc3)O[C@H]2CO)c1	0.1	nt	nt	nt	nt	nt
O=Cc1ccnc(-c2ccc(OC(=O)c3ccco3)cc2)n1	nt	4.3	-0.9	3.3	35.6*	3.6
O=C(CCN1c2ccccc2Sc2ccccc21)OCC(=O)N1CCN(C(=O)c2ccco2)CC1	-0.5	10.3	3.6	52.3*	2.3	-0.1
